Assay results reported in PubChem BioAssay AID1903 (Southern Research Specialized Biocontainment Screening …, 2009).
Where “and” joins values, the source holds several entries; their conditions need not be identical. Equal values may be shown once. The whole screen tested about 310,000 compounds, of which about 1,200 (0.39%) were called active. No rule for the calls is given here. Not all results are given here. Entries with a potency or affinity are not part of this list.

Each molecule was assayed against Large T antigen (Simian virus 40) (UniProt P03070) (assay: TAg ATPase/helicase activity blockers – biochemical (AID 1903)). Settings: SV40 large T antigen ATPase/helicase inhibition assay; at 20 µM; active compounds read high.
Sequence of Large T antigen (Simian virus 40) (P03070 whole entry, looked up): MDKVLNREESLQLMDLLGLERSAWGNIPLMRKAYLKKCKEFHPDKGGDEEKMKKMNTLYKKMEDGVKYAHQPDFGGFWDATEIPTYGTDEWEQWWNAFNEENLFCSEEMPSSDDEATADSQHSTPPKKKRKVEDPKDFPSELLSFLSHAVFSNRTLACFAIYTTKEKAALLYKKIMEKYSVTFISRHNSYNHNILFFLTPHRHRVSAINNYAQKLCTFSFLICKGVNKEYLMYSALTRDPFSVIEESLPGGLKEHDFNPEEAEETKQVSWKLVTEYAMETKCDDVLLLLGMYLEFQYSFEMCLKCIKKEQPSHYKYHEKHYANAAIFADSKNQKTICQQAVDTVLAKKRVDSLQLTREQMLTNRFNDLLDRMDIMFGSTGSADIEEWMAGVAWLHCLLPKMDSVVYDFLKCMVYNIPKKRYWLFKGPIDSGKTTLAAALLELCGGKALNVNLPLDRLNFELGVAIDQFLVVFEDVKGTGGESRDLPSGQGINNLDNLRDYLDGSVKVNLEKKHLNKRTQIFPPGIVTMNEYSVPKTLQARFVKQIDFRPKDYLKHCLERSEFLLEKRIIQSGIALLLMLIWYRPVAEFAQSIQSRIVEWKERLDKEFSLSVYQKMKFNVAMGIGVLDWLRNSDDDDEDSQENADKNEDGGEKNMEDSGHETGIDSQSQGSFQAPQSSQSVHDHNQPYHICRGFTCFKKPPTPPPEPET

inhibition, inactive:
COc1cccc2c1O/C(=N\O)C(C(=O)Nc1ccc(C)cc1)C2 (stereo not given) 8.2%, S=C(c1ccc(Br)cc1)N1CCCC1 6.77%, COc1cc(/C=N/NC(=O)c2ccc3c(c2)OCCO3)c(Br)c(Br)c1O 29.5%, COc1cccc(/C=N/NC(=O)c2ccoc2C)c1O 9.61%, CCn1c(C)nc2cc(C(=O)N/N=C/c3ccc(OC)cc3)ccc21 29.8%, COc1cc(/C=N/NC(=O)c2ccc3c(c2)OCO3)ccc1O -30%, CCn1c(C)nc2cc(C(=O)N/N=C/c3cccc(OC)c3O)ccc21 6.05%, COc1cc(/C=N/NC(=O)c2ccoc2C)ccc1O 18%, CCOc1ccc(/C=N/NC(=O)c2ccoc2C)cc1OC -2.86%, COc1ccc(/C=N/NC(=O)c2ccoc2C)cc1OC 6.94%, CCCCN(C)CCN1C(=O)C2C(C(=O)Nc3ccc(OC)cc3)C3C=CC2(O3)C1C(=O)NC1CCCCC1 (stereo not given) 1.82%, Cc1cccc(NC(=O)CSc2ccc3nnc(-c4cccnc4)n3n2)c1 6.51%, COC(=O)c1ccc(S(=O)(=O)NNC(=O)COc2ccc(C)cc2)cc1 6.42%, Cc1c(Nc2cc(N3CCCCCC3)c3nonc3c2[N+](=O)[O-])c(=O)n(-c2ccccc2)n1C 3.53%, CC1=C(C(=O)Nc2ccccc2)C(c2ccc(O)cc2)N2C(=O)CSC2=N1 (stereo not given) 3.32%, Cc1nn(-c2ccccc2)c(C)c1C(=O)OCC(=O)N1CC(=O)Nc2ccccc21 10.3%, Cc1ccc2c(C)c(C(=O)N(Cc3ccc(F)cc3)C3CCS(=O)(=O)C3)oc2c1 (stereo not given) 7.21%, O=C1CCCN1CCCNc1ncccc1[N+](=O)[O-] 1.65%, CCC(C)(O)c1[nH]c2ccc(C(=O)OC)cc2c1C (stereo not given) 2.01%, CCCCC(CC)C1OCC(C[N+]2(C)CCOCC2)O1 (stereo not given) 19.1%, Cc1occc1C(=O)N/N=C/c1ccc(N(C)C)cc1 21.7%, Cc1occc1C(=O)N/N=C/C=C/c1ccccc1 24.7%, COc1ccc(/C=N/NC(=O)c2ccc(C)nc2)cc1O 33.4%, COc1ccc(/C=N/NC(=O)c2cccnc2)cc1O 23.7%, CCN(CC)CC(=O)c1c(N)n(Cc2ccccc2)c(=O)n(C)c1=O 6.97%, Cc1ccc(OCCNCC(O)COc2ccccc2)cc1 (stereo not given) 6.77%, CC(=O)/C=C(\C)Nc1ccccc1O 21.1%, CC(=O)Nc1cc(-c2ccccc2)ccc1O 26.7%, CC(=O)c1ccc(N2C(=NC(=O)C3CCCCC3)SC3CS(=O)(=O)CC32)cc1 (stereo not given) 14.9%, Cc1cc(C(=O)CN2C(=O)NC(Cc3c[nH]c4ccccc34)C2=O)c(C)n1C (stereo not given) -1.66%, Cc1cs/c(=N\N=C\c2ccccc2)n1Cc1ccco1 2.6%, CC(C)=N/N=c1\scc(C)n1Cc1ccco1 9.97%, Nc1ccc(C(=O)O)c(O)c1 2.41% and 26.8% and 24.4%, O=C(O)c1ccccc1O 13.6%, O=C(O)c1cccc(O)c1O 13%, Nc1ccc(N)c(C(=O)O)c1 12.3%, O=C(OCc1nnc(-c2ccccc2)o1)C1CC(=O)N(c2ccccc2)C1 (stereo not given) 4.63%, COc1ccc(CCNCC(=O)Nc2ccccc2C(F)(F)F)cc1 4.81%, CCCCc1nnc(NC(=O)C2CCN(c3ncnc4sc(C)c(C)c34)CC2)s1 6.43%, Cc1ccc(-n2nc3c(=O)n(CC(=O)NCc4ccccc4Cl)nc(C)c3c2C)cc1 10.3%, CCOC(=O)C1=C(O)/C(=C\c2cc(C)n(-c3ccccc3F)c2C)N=C1C 5.39%, O=C(NCc1cccs1)C1CCCN1C(=O)Nc1ccc(F)cc1 (stereo not given) 12.8%, O=C(c1ccc(S(=O)(=O)Nc2ccccc2)cc1)N1CCCC(C(F)(F)F)C1 (stereo not given) 11.1%, CCNC(=O)O/N=C(\C)c1sc(-c2ccc(Cl)cc2)nc1C 1.49%, CCOc1cc(/C=C2/NC(=O)N(CC(=O)OC)C2=O)ccc1OC 31.1%, COc1cc(/C=C2\CCC/C(=C\c3ccc(O)c(OC)c3)C2=O)ccc1O 9.57%, CN=C1S/C(=C\c2ccc(O)c(Br)c2)C(=O)N1C 28.8%, CCOc1cc(/C=C2/NC(=O)N(CC(=O)Nc3cccc(C)c3)C2=O)ccc1O 12.6%, COc1cc(/C=C2/C(=O)CNC2=O)ccc1O 37.6%, CCOc1cccc(/C=C2\NC(=S)N(c3ccccc3)C2=O)c1O 18.7%, COc1cc(/C=C2/SC(=S)N(c3c(C)n(C)n(-c4ccccc4)c3=O)C2=O)ccc1O 27%, CN=C1S/C(=C\c2ccc(OCC(=O)OC)c(OC)c2)C(=O)N1C 3.67%, O=C(O)C1CC(=O)N(Cc2ccc(F)cc2)C1 (stereo not given) 0.55%, COc1ccc(NC(=O)CCNC(C)=O)cc1NS(=O)(=O)c1ccc(F)cc1 3.53%, CCc1ccccc1NC(=O)CNC(=O)CCc1nc2sc3c(c2c(=O)[nH]1)CCCC3 24.8%, Cc1cccc(C)c1N=Nc1c(C)cc(O)cc1C 12.6%, Cc1ccccc1C1N(c2nccs2)C(=O)C2CCCN21 (stereo not given) 12.4%, CCN(c1ccccc1)S(=O)(=O)c1cc(CN2C(=O)c3cccnc3C2=O)ccc1OC 13.8%, Cc1ccc(CNC(=O)/C=C/c2ccc(S(=O)(=O)N3CCOCC3)cc2)cc1 3.26%, NS(=O)(=O)c1cc(C(=O)OCC(=O)c2ccccc2)c(Cl)cc1Cl 2.42%, NCCCC[C@H](NC(=O)C1CCNCC1)c1nnc([C@@H](N)Cc2ccc(O)cc2)o1 2.89%, COc1cc(/C=C2\NC(=S)N(C)C2=O)ccc1OCc1ccccc1F 15.8%, COc1cc(C=C2C(=O)c3ccccc3C2=O)cc(OC)c1OC 6.63%, COc1cc(/C=C2\C(=O)N(C)C(=S)N2C)ccc1O 17.2%, COc1ccc(N=C2NC(=O)/C(=C/c3ccc(O)c(OC)c3)S2)cc1 28.3%, COc1ccc(C=C2C(=O)c3ccccc3C2=O)cc1O 36.2%, O=C1N/C(=C/c2ccco2)C(=O)N1Cc1ccccc1F 11.4%, COC(=O)C1=C(C)N(CCc2ccccc2)C(=O)/C1=C\c1ccco1 10.5%, COc1cc(/C=C2/SC(=Nc3ccc(O)cc3)NC2=O)ccc1O 37.7%, Cc1ccc(NC(=O)C2CCCN(c3nccc(C)n3)C2)c(C)c1 (stereo not given) 4.92%, Cc1sc2nc(CSCC(=O)Nc3c(F)cccc3F)[nH]c(=O)c2c1C 6.91%, COc1ccc(C(=O)Nn2c(C)nc3ccccc3c2=O)cc1OC -1.86%, Cc1ccc(NC(=O)CSc2ccc3nnc(CCNC(=O)c4ccccc4)n3n2)c(C)c1 9.38%, O=C(c1ccccc1F)N1CCN(C2CCC(c3ccccc3)CC2)CC1 (stereo not given) 18.6%, CC(C)(C)C(=O)NC(=O)Nc1ccccc1C(F)(F)F 2.7%, COC(=O)c1ccc(NC(=O)C2CCCN(S(C)(=O)=O)C2)cc1 (stereo not given) 3.57%, C=CCCN(C1CCCC1)S(=O)(=O)c1ccccc1Br 10.4%, O=C(Nc1nc2ccc(Cl)cc2s1)[C@@H]1CCCN1C(=O)c1cccs1 -3.98%, COC(=O)C1=C(C)N(Cc2ccc(C)cc2)C(=O)/C1=C\c1ccc(O)c(OC)c1 11.5%, Cc1c(N2C(=O)/C(=C/c3ccccc3)SC2=S)c(=O)n(-c2ccccc2)n1C 14.5%, Cc1c(N2C(=O)/C(=C\c3cccc4ccccc34)SC2=S)c(=O)n(-c2ccccc2)n1C 9.9%, CCOC(=O)C1=C(C)N(c2ccc(OC)cc2)C(=O)/C1=C\c1ccc(O)c(OCC)c1 28.2%, CCOC(=O)C1=C(C)N(c2ccc(C)cc2)C(=O)/C1=C\c1ccc(O)c(OC)c1 33.5%, CCOc1cc(/C=C2\C(=O)N(CCc3ccc(OC)c(OC)c3)C(C)=C2C(=O)OC)ccc1O 22.8%, Cc1[nH]c(=O)[nH]c(=S)c1C(=O)Nc1ccc(Cl)c(Cl)c1 -9.05%, CC1(C(=O)O)CCC(C(=O)Nc2ccc(F)cc2)C1(C)C (stereo not given) 17.4%, O=C1c2ccccc2S(=O)(=O)N1CCOc1ccc(F)cc1 6.69%, CCOc1ccc(CCNC(=O)COC(=O)C2=NNC(=O)CC2)cc1OCC 12.5%, COc1ccc2c(c1)C1CC(C)(NC(=O)C1S(=O)(=O)c1ccc(F)cc1)O2 (stereo not given) 22.9%, CCOC(=O)c1ccccc1NC(=O)c1cccc2c1C(=O)N(C1CCN(C(=O)OCC)CC1)C2 5.81% and 1.24%, COc1ccc(CN(CCN(C)C)c2ccccn2)cc1 11.2% and 4.35%, CC[N+](C)(C)CCN(Cc1ccc(Cl)cc1)c1ccccn1 19.1%, O=c1[nH]cc(N(CCO)CCO)c(=O)[nH]1 15.6%, O=C(/C=C/c1ccccc1)OCC(=O)N1CCN(c2ccccc2)CC1 8.9%, Cc1onc(C(=O)NCc2cccs2)c1[N+](=O)[O-] -0.94%
